Only some compounds are listed: those with a hit (about 12% of all), similar ones and a draw of the others.
Sfp PPTase inh: qHTS Assay for Inhibitors of Bacillus subtilis Sfp phosphopantetheinyl transferase (PPTase); 4'-phosphopantetheinyl transferase ffp (Bacillus subtilis), Q9F4F7; Biochemical Sfp PPTase activity, qHTS; Potency, µM, inactives show largest response in the series, negative = inhibition, usual class: inhibitors; 310,000 tested, 3.5% active;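 further: the enzyme is Sfp with the accession as filed and its product quenches rhodamine fluorescence; 0% = enzyme reaction without inhibitor and -100% = no enzyme wells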
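Fluorescence-quenching assay with 15 nM Sfp, 5 uM rhodamine-CoA and 12.5 uM BHQ-2-labelled ybbR peptide in pH 7.6 Hepes/MgCl2 buffer. Enzyme was pre-incubated with compound for 15 min at room temperature. Rate was taken from the 30-min fluorescence change (525/598 nm).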
HP1b chromo inh: HTS for Inhibitors of HP1-beta Chromodomain Interactions with Methylated Histone Tails. Chromobox protein homolog 1 (Homo sapiens), P83916. AlphaScreen HP1-beta / biotin-H3K9me3 peptide binding. Potency, µM (top dose mostly 114 µM), without a hit: at the highest dose activity change, negative = inhibition, actives largely listed as inhibitors. 390,000 tested, 0.56% active. AID 540317, 2011; further: nearly all actives have a fitted effect of over 70% in size
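Compound inhibition of the preformed complex between 50 nM HP1-beta and 50 nM biotinylated H3K9me3 peptide was read by AlphaScreen. Buffer was PBS pH 7.4 with 0.01% Tween-20. Incubations ran 30 min at room temperature, with 10 ug/mL donor/acceptor beads.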
G9a block: qHTS Assay for Inhibitors of Histone Lysine Methyltransferase G9a; G9a H3K9 monomethylation, AlphaScreen, 2 h; Potency, µM (highest dose often 102 µM), inactives show at the highest dose activity, negative = inhibition, most hits filed as inhibitors; 350,000 tested, 8.8% active; AID 504332, 2011; Histone-lysine N-methyltransferase EHMT2 (Homo sapiens), Q96KQ7; further: on the % scale 0 is the no-effect control and ±100 the full control effect; nearly all actives have a fitted effect of over 75% in size
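Step 1: enzyme (final 20 nM) with compound, 15 min RT. Step 2: substrate peptide 500 nM and SAM 20 uM, 2 h RT. Step 3: anti-H3K9me1 antibody and AlphaScreen beads, 10 min, then plate read.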
BAZ2B inh: qHTS Assay for Inhibitors of BAZ2B; Bromodomain adjacent to zinc finger domain protein 2B (Homo sapiens), Q9UIF8; AlphaScreen BAZ2B-H3K14Ac peptide displacement; Potency, µM (titrated, usually from 114 µM), for inactives: top-dose activity change, negative = inhibition, actives largely listed as inhibitors; 360,000 tested, 4.4% active; further: on the % scale 0 is the no-effect control and ±100 the full control effect; nearly all actives have a fitted effect of over 60% in size
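Compounds, titrated to a top concentration of 110 uM, were incubated 30 min at room temperature with preformed BAZ2B/acetyl-K14 H3 peptide complex (50 nM each). Proximity signal was measured by AlphaScreen after 20 min with beads.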
L3MBTL1 block: qHTS Assay for the Inhibitors of L3MBTL1. Lethal(3)malignant brain tumor-like protein 1 (Homo sapiens), Q9Y468. AlphaScreen L3MBTL1–H3K9me1 peptide binding. Potency, µM (highest dose often 57.1 µM), inactives show at the highest dose activity, negative = inhibition, actives largely listed as inhibitors. 230,000 tested, 0.66% active. AID 485360, 2010; further: on the % scale 0 is the no-effect control and ±100 the full control effect; nearly all actives have a fitted effect of over 60% in size
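AlphaScreen proximity signal between nickel-chelate acceptor and streptavidin donor beads (final 10 ug/mL) reports binding of 50 nM L3MBTL1 to 75 nM biotin-H3 K9me1 peptide; complex incubated with compounds 30 min at room temperature; cefsulodin titration as control.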
JMJD2A Tudor inh: qHTS Assay for Inhibitors of JMJD2A-Tudor Domain; Lysine-specific demethylase 4A (Homo sapiens), O75164; 390,000 tested, 4.4% active; AlphaScreen JMJD2A-Tudor / H3K4me3 peptide binding; Potency, µM (highest dose often 114 µM), inactives show top-dose activity change, negative = inhibition, hits mostly inhibitors; further: on the % scale 0 is the no-effect control and ±100 the full control effect; nearly all actives have a fitted effect of over 50% in size
* marks the source's active call; other numbers are inactive results; [ ] = dose if it differs, or a comment. The call rests on the fitted dose curve; in most records, active means well fitted curve in the direction sought with a large enough effect; inconclusive means small, poorly fitted or top-dose-only effect, or another doubt; inactive means no such curve, though single readings can be large; an effect the other way counts as inactive or inconclusive. Potency means the concentration at half of the fitted maximal effect.

COc1c(Cl)cccc1NC(=O)c1c(NC(=O)Cc2ccccc2)sc2c1CCCC2 was read as JMJD2A Tudor inh -9.6%.
For O=C1C=C(c2ccccc2)OC2(CCCC2)O1 the results were Sfp PPTase inh 11.6%, HP1b chromo inh 42.0%, G9a block inconclusive, BAZ2B inh 2.1%, L3MBTL1 block 15.4% and JMJD2A Tudor inh 33.7%.
`Cc1nn(CCC(=O)NNC(=S)Nc2ccc(F)cc2)c(C)c1Br` gave Sfp PPTase inh 8.1%, HP1b chromo inh 20.2%, G9a block inconclusive, BAZ2B inh 6.4%, L3MBTL1 block 5.5% and JMJD2A Tudor inh -11.1%.
Screening CCOc1ccc(-c2n[nH]c(=S)n2Cc2ccccc2)cc1 returned Sfp PPTase inh 3.2%, HP1b chromo inh 16.7%, G9a block 3.55µM*, BAZ2B inh -10.3%, L3MBTL1 block -5.4% and JMJD2A Tudor inh 44.7µM*.
O=C(CSc1nnc(COc2ccccc2)o1)NCCc1ccccc1 was read as Sfp PPTase inh 21.3%, HP1b chromo inh inconclusive, G9a block -4.0%[59 µM], BAZ2B inh 6.2%, L3MBTL1 block -1.9% and JMJD2A Tudor inh 3.16µM*.
`O=C(NCc1ccco1)c1ccc2nc3sc4c(c3c(=O)n2c1)CCCC4` gave Sfp PPTase inh 10µM*, G9a block inconclusive, BAZ2B inh 1.9% and L3MBTL1 block -13.7%.
Screening CN=Cc1sc2ccccc2c1O returned Sfp PPTase inh -2.0%, HP1b chromo inh 14.2%, G9a block 50.1µM*, BAZ2B inh -37.5%, L3MBTL1 block -0.1% and JMJD2A Tudor inh -22.6%.
O=C1C2CC=C(Cl)CC2C(=O)N1CN(Cc1ccco1)CN1C(=O)C2CC=C(Cl)CC2C1=O (stereo unspecified) was read as Sfp PPTase inh -6.4%, HP1b chromo inh 31.9%, G9a block 50.1µM*, BAZ2B inh 50.1µM*, L3MBTL1 block inconclusive and JMJD2A Tudor inh -25.1%.
O=S(=O)(c1cccc(C(F)(F)F)c1)N1CCN(C(=S)NCc2ccco2)CC1 was read as Sfp PPTase inh 70.8µM*, HP1b chromo inh -11.7%, G9a block inconclusive, BAZ2B inh -30.2%, L3MBTL1 block -5.0% and JMJD2A Tudor inh -18.5%.
O=[N+]([O-])c1ccc(O)c(Nc2c([N+](=O)[O-])ccc3nonc23)c1 was read as Sfp PPTase inh -9.4%, HP1b chromo inh -24.2%[57 µM], G9a block 50.1µM*, BAZ2B inh 50.1µM* and JMJD2A Tudor inh inconclusive.
NS(=O)(=O)c1ccc(CCNc2ncnc3c2cnn3-c2cccc(Cl)c2)cc1 was read as HP1b chromo inh 13.9%, G9a block -1.7%[59 µM], BAZ2B inh -8.9% and JMJD2A Tudor inh -28.7%.
`COc1ccc(N2CCN(C(=O)CNC(=O)c3ccc4ccccc4c3)CC2)cc1` gave HP1b chromo inh 46.8%, G9a block -6.7%[2.33 µM], BAZ2B inh -3.9%, L3MBTL1 block 1.2% and JMJD2A Tudor inh -8.4%.
For CNC(=S)N1N=C(c2ccc(Br)cc2)CC1c1ccc(N(C)C)cc1 (stereo unspecified) the results were Sfp PPTase inh 25.9%, HP1b chromo inh inconclusive, G9a block 7.94µM*, BAZ2B inh 10µM*, L3MBTL1 block inconclusive and JMJD2A Tudor inh 11.2µM*.
`COc1ccc(C2/C(=C(\O)c3ccc(OC)c(Cl)c3)C(=O)C(=O)N2CCN(C)C)cc1` (stereo unspecified) gave Sfp PPTase inh 1.4%, HP1b chromo inh 29.9%, G9a block 79.4µM*, BAZ2B inh -4.0%, L3MBTL1 block 2.9% and JMJD2A Tudor inh -2.7%.
COc1cccc(CN2CCNC(=O)C2CC(=O)N(C)CC2CCOCC2)c1 (stereo unspecified) was read as Sfp PPTase inh 13.7%, HP1b chromo inh 21.5%, G9a block -8.5%, BAZ2B inh -19.7% and JMJD2A Tudor inh -4.9%.
Screening CN(C)C1C(=O)C(C(N)=O)C(=O)C2(O)C(=O)C3C(=O)c4c(O)ccc(Cl)c4C(O)C3CC12 (stereo unspecified) returned Sfp PPTase inh -9.5% and G9a block 15.8µM*.
`CCCCOc1ccc(C(=O)Nc2ccc(C)cc2[N+](=O)[O-])cc1` gave Sfp PPTase inh -1.5%, HP1b chromo inh -23.7%, G9a block -4.6%[2.33 µM], BAZ2B inh inconclusive, L3MBTL1 block -13.7% and JMJD2A Tudor inh inconclusive.
O=C1CC(c2ccc(O)c(O)c2)Oc2cc(O)cc(O)c21 (stereo unspecified) was read as Sfp PPTase inh -21.8%, HP1b chromo inh -3.6%, G9a block -43.7%[2.33 µM], BAZ2B inh -10.8% and JMJD2A Tudor inh 79.4µM*.
`O=C(c1cccc(F)c1)N1CCC2(CC1)CCN(C(c1ccccc1)c1ccccc1)CC2` gave Sfp PPTase inh -12.4% and G9a block -3.7%[12.7 µM].
For COc1ccc(C)cc1NS(=O)(=O)c1ccc(Br)s1 the results were Sfp PPTase inh 3.0%, HP1b chromo inh 39.7%, G9a block 18.6%[2.33 µM], BAZ2B inh 0.3% and JMJD2A Tudor inh -7.9%.
O=C(COc1ccccc1F)Nc1ccc2nc(SCC(=O)N3CCOCC3)sc2c1 was read as HP1b chromo inh 45.9%, G9a block -2.0%[59 µM], BAZ2B inh -25.9% and JMJD2A Tudor inh -0.3%.
For CC(=O)OCCCNc1cc(Sc2ccc(C)cc2)c2nonc2c1[N+](=O)[O-] the results were Sfp PPTase inh 11.3%, HP1b chromo inh inconclusive, G9a block -48.5%[59 µM], BAZ2B inh 6.8%, L3MBTL1 block -1.1% and JMJD2A Tudor inh inconclusive.
Screening Cc1cc(C(=O)Nc2ccccc2C(=O)O)ccc1NC(=O)COc1ccccc1Cl returned Sfp PPTase inh 6.1%, HP1b chromo inh 24.1%, G9a block 22.4µM*, BAZ2B inh -4.7% and JMJD2A Tudor inh -6.2%.
COC(=O)CSc1nc2sc3c(c2c(=O)n1-c1ccc(OC)cc1)CCN(C)C3 was read as Sfp PPTase inh -2.5%, HP1b chromo inh -5.6%, G9a block 11.9%, BAZ2B inh -7.1% and JMJD2A Tudor inh -25.2%.
`CCOC(=O)c1c(-c2ccccc2)csc1NC(=O)c1cc(-c2ccc(Cl)cc2)on1` gave HP1b chromo inh -5.0%, G9a block 17.8µM*, BAZ2B inh 4.1% and JMJD2A Tudor inh 0.0%.
Screening O=C(N/N=C/c1ccc(-c2ccc(S(=O)(=O)Nc3ncccn3)cc2)o1)c1cc2ccccc2cc1O returned Sfp PPTase inh 50.1µM*, HP1b chromo inh 28.2µM*, G9a block inconclusive, BAZ2B inh 17.8µM* and JMJD2A Tudor inh 50.1µM*.
